Measured values taken from PMC7819943, “Rice protein-binding microarrays: a tool to detect cis-acting elements near promoter regions in rice”.
In all, about 39,000 sequences were measured (“fluorescence intensity (a.u.)”: median about 4,300, highest 2% from about 39,000 on). This is one part of a sample in which the highest values are shown more often than they occur.

These sequences were tested against T1, OsSMF1 (Oryza sativa, UniProt Q6ZLB0 1-436) (assay: protein-binding microarray (RPBM); PBS, 2% BSA, 51.3 ng/ul salmon testes DNA, 50 uM zinc acetate, 200 nM TF, 25 C, 1 h; high values mean tight binding). Conditions: protein: recombinant; tags: N-terminal polyhistidine and DsRed monomer fusion (pET32a); chain copies: 2; label: CyDye5-dUTP incorporated in the synthesized complementary strand; 3' TTTTT single-stranded linker to array surface; dsDNA, one strand shown.
T1 sequence: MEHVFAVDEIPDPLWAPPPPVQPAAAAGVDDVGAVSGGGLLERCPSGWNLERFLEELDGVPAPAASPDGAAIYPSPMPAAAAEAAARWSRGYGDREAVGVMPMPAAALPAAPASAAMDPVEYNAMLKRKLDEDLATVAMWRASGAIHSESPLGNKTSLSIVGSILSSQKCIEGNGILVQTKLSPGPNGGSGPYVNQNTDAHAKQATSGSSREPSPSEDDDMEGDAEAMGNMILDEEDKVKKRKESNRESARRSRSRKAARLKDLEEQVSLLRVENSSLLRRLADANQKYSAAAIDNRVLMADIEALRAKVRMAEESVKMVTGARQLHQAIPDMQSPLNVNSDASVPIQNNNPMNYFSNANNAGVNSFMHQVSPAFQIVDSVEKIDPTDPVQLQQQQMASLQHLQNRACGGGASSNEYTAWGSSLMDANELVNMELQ
Method in brief: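 The binding signal for each feature is its fluorescence intensity in arbitrary units. An Axon 4000B scanner was used to read a custom Agilent array that had been made double-stranded with Cy5-dUTP primer extension, blocked with 2% BSA, incubated at 25 °C for 1 h with 200 nM protein in PBS, 2% BSA, salmon testes DNA and 50 µM zinc acetate, and washed. The protein was an N-terminal polyhistidine–DsRed transcription factor fusion from E. coli BL21-CodonPlus, purified on Ni–NTA.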

Sequence | binding signal
GCCCACGCTCACCGACTCCATCGACGTCACGCTCACCGCCCGGAGTCACCTAGTGCAG | 5090 fluorescence intensity (a.u.)
GGTCCGGTGTGACACTGTGACCCCGCCGTAACCCCGTAACCGGAGTCACCTAGTGCAG | 4060 fluorescence intensity (a.u.)
TGATGTTCTTACTGGTGGTGCTGATGACAATACTGAACAGCGGAGTCACCTAGTGCAG | 3840 fluorescence intensity (a.u.)
GTATATGCGTCATGTGCGTCTTCCCTGTCACGAGTGCGTGCGGAGTCACCTAGTGCAG | 7200 fluorescence intensity (a.u.)
TAGTACCTTTACTTTTCAGTTTTCACCCCATGTGGCATACCGGAGTCACCTAGTGCAG | 3620 fluorescence intensity (a.u.)
GGCTAGCGTACAGGTTAAAACGTGTCGGAATCGTCAGCGCCGGAGTCACCTAGTGCAG | 4110 fluorescence intensity (a.u.)
TCCCCACCCTCCTCCGCAAGCCACGCCTCTCCCCAAAGTTCGGAGTCACCTAGTGCAG | 65500 fluorescence intensity (a.u.)
CCAAGGTAAGATGAAGCAGCAGCATTTGCATTAAACTATCCGGAGTCACCTAGTGCAG | 60100 fluorescence intensity (a.u.)
ATACCGCGACAATGACATCTGAGTCAATGACTCGTGATAACGGAGTCACCTAGTGCAG | 4510 fluorescence intensity (a.u.)
GCTGCTCTCTTTCCTCTCTTCTCTCTCTGTTTTCTCTCCTCGGAGTCACCTAGTGCAG | 18500 fluorescence intensity (a.u.)
AGAAGACAACAGTGAGGAACTGAGGACACGTGTACTTGGACGGAGTCACCTAGTGCAG | 12600 fluorescence intensity (a.u.)
CCTGAGGAGGGAAGGGTCGATGTGGAGGAGCGGCGGCGACCGGAGTCACCTAGTGCAG | 3500 fluorescence intensity (a.u.)
AACCGAATCCAATCGAGCTCAGGACGAGGCGGAGGAGGAGCGGAGTCACCTAGTGCAG | 42900 fluorescence intensity (a.u.)
TGCGTGTTTGATGATATACACGTGCGTATATGTCTACCGTCGGAGTCACCTAGTGCAG | 3880 fluorescence intensity (a.u.)
CTCATGATGGCTTTATCAATATCAAGATTTGATGACTCAGCGGAGTCACCTAGTGCAG | 15400 fluorescence intensity (a.u.)
CGTGAAAGTGCTTCGAAAGGTGTCAGCAGGTGCGCGGAGCCGGAGTCACCTAGTGCAG | 3530 fluorescence intensity (a.u.)
TAACCATGGTCTTGCCTACGTGGCGTGCCACGTAGACGATCGGAGTCACCTAGTGCAG | 34300 fluorescence intensity (a.u.)
TTGATGGAGATGGGAGTTGGTGCGGATGTCCTTGTCGCCCCGGAGTCACCTAGTGCAG | 3200 fluorescence intensity (a.u.)
TGACCAAAATTTGAAACTTTCAATACAATTATGAAACTTTCGGAGTCACCTAGTGCAG | 6370 fluorescence intensity (a.u.)

Sequence | binding signal
CATCATGTCCTATCTGAACTGTTACAACCACGACGTAGTACGGAGTCACCTAGTGCAG | 3320 fluorescence intensity (a.u.)
GTAGGTGACATGTGTGGTGTCACACTGACTCAGCCATCACCGGAGTCACCTAGTGCAG | 10600 fluorescence intensity (a.u.)
ACGCAGTCACGCAGACCACAGGGCGATGCAGCGGACCGACCGGAGTCACCTAGTGCAG | 40900 fluorescence intensity (a.u.)
GACCCACGCCTTCGGGTCCACATGTCATAGCCTATCCACCCGGAGTCACCTAGTGCAG | 3550 fluorescence intensity (a.u.)
CGGCCGCGACACGCACACGCCCACCCCACGCCCGCCGCGCCGGAGTCACCTAGTGCAG | 3140 fluorescence intensity (a.u.)
TGGCGCCTCTCACCGCCACGTCGCCGCCGGCGAGGTGAAACGGAGTCACCTAGTGCAG | 20800 fluorescence intensity (a.u.)
GCAACCGCGACGACCGATCCACGTGGCACCACCTCATTGGCGGAGTCACCTAGTGCAG | 29400 fluorescence intensity (a.u.)
ACCATATGACTTATATATCTGTCGTCAGCTCATTTCTATGCGGAGTCACCTAGTGCAG | 7290 fluorescence intensity (a.u.)
TCGTGGGAATGGCTGAGGATTAGGGCGCCACGTCATCGTTCGGAGTCACCTAGTGCAG | 45600 fluorescence intensity (a.u.)
GAATAATTTATTAAATAATTTATAAATCCTGAAACGAAAACGGAGTCACCTAGTGCAG | 3520 fluorescence intensity (a.u.)
CTGCACCTGCTTGATCTCTTCTATGTCACTGTTCCTCTGACGGAGTCACCTAGTGCAG | 3220 fluorescence intensity (a.u.)
ATTGACGCGCCTCGGTATTACCTCACTAGCTGCGTCATTGCGGAGTCACCTAGTGCAG | 6460 fluorescence intensity (a.u.)
GCCATCCTCACGCACACGCCACGTGCTCGACGAAATGCCGCGGAGTCACCTAGTGCAG | 4190 fluorescence intensity (a.u.)
CGCCATGGGCGACATCGACATCTACAGCCTCTACACTCCGCGGAGTCACCTAGTGCAG | 44200 fluorescence intensity (a.u.)
GATTCGCGTCCTCCGTTTGCTTCGCTTCTTCTTCTAGAACCGGAGTCACCTAGTGCAG | 3490 fluorescence intensity (a.u.)
ATACTAATAGTATAGTAAGCAACTATTGTATGAATTGGCTCGGAGTCACCTAGTGCAG | 3740 fluorescence intensity (a.u.)
CCAGGTCACATTCACATCTCTCTTTACCAAAGCTAAGCCACGGAGTCACCTAGTGCAG | 48100 fluorescence intensity (a.u.)
GTGATTTATCCGAGCAGAGTGGCGGCGGCTTCGCCGAGTACGGAGTCACCTAGTGCAG | 39600 fluorescence intensity (a.u.)
CAACAAGCGGGTGGCTGGAAGGTGTGTGTGTGAGAGAGAGCGGAGTCACCTAGTGCAG | 3180 fluorescence intensity (a.u.)

Sequence | binding signal
GCTGTCCTGCTCGTCGGCCTCCACGCGCGCTCATCGGCCTCGGAGTCACCTAGTGCAG | 3240 fluorescence intensity (a.u.)
AACTCCTCGCCACCACGCCGCTTTATTCTCTAAGAACCCCCGGAGTCACCTAGTGCAG | 40700 fluorescence intensity (a.u.)
ACATTACCAAATTTTAACAATGCCAAAATTTTGGTAAGGTCGGAGTCACCTAGTGCAG | 3450 fluorescence intensity (a.u.)
CGAGGCGGGGTGCACCTTCATGGTCAGTGGCCCGTGGTTCCGGAGTCACCTAGTGCAG | 4270 fluorescence intensity (a.u.)
GTTGTTGTTCTTGGATGTGAATGTGAATAATGTGATGTTTCGGAGTCACCTAGTGCAG | 3350 fluorescence intensity (a.u.)
GCACCAGCGGTCCTCAAACTTGTAAGGGTGTGTCATCTAGCGGAGTCACCTAGTGCAG | 3660 fluorescence intensity (a.u.)
CTCTCCCGCCTCGCCCGTCGACGCCCGCGCCACGTGCAGCCGGAGTCACCTAGTGCAG | 6190 fluorescence intensity (a.u.)
TTGTTAATTACCGCGATTGATGTCGAGCTTGCATTTTGATCGGAGTCACCTAGTGCAG | 3540 fluorescence intensity (a.u.)
TACAAAATCATCCATCAACCGCAAAATCAGATATCGACCGCGGAGTCACCTAGTGCAG | 3800 fluorescence intensity (a.u.)
CGTGCCGACGCGTGCCTCGCCAACGTGTCGCAACGCCTCACGGAGTCACCTAGTGCAG | 8980 fluorescence intensity (a.u.)
GTCCTAAAGTACTTATTGTGTCCGGTTTTGGTTAGTTAAGCGGAGTCACCTAGTGCAG | 3210 fluorescence intensity (a.u.)
AAGTAGTGTCTATGGTGCCATGTCAATAGGACATCATAATCGGAGTCACCTAGTGCAG | 3920 fluorescence intensity (a.u.)
TTCTGTAACATAGGCTAACGTCAACGTGGCATTCATTTTGCGGAGTCACCTAGTGCAG | 13200 fluorescence intensity (a.u.)
TTAAAACTCAATTAATCACACGTTATTACCACCTCGTTTTCGGAGTCACCTAGTGCAG | 3210 fluorescence intensity (a.u.)
AATGTAATAAATTGTAGATGTCATTGCTATGCATGCATGACGGAGTCACCTAGTGCAG | 3920 fluorescence intensity (a.u.)
GTGCTGGCCAAATGGGCCGGGCCAAGGCCTCGGTAACCACCGGAGTCACCTAGTGCAG | 42300 fluorescence intensity (a.u.)
TGGTTCAAAATGTAAACATTAGTTAAATGGTGATCCAAAGCGGAGTCACCTAGTGCAG | 49900 fluorescence intensity (a.u.)
GCAGCATCTGTGATCTCTCAGTGGGACCCACGTGTCATTGCGGAGTCACCTAGTGCAG | 5010 fluorescence intensity (a.u.)
